Mot1-301 SUMO: SUMOylation pathway inhibition by Mot1-301 growth rescue | S. cerevisiae Mot1-301 growth rescue, ATP luminescence, 38.5C; percent above DMSO median, 100 means doubled | growth rescue, % at 18.8 µM | hit rate 1% among 320,000 | AID 2716;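 active = every valid replicate shows activation above 250% relative to neutral control wells; inactive = the rest, any valid replicate at or below 250%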;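 also: OY570 slx delta 5 strain wells were the positive control but not used for scaling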
GRIN3A LBD mod: modulators (binders) of human NR3A ligand-binding domain | Tm shift relative to glycine control, % at 25 µM | AID 1259313 | hit rate 2.5% among 340,000 | NR3A LBD differential scanning fluorimetry, Tm shift; 0% = protein alone, 100% = glycine-bound protein;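 active = melting temperature shift of at least 10% of the positive control shift, at one fixed dose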
AHR act: activates the human aryl hydrocarbon receptor | P35869 | AHR-responsive luciferase reporter cells, luminescence | activation, % at 5 µM | hit rate 2.5% among 320,000 | AID 2796; in the data active = activation above about 47%;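 also: 0% = vehicle wells and 100% = reference agonist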
Target sequence (P35869 whole entry, looked up): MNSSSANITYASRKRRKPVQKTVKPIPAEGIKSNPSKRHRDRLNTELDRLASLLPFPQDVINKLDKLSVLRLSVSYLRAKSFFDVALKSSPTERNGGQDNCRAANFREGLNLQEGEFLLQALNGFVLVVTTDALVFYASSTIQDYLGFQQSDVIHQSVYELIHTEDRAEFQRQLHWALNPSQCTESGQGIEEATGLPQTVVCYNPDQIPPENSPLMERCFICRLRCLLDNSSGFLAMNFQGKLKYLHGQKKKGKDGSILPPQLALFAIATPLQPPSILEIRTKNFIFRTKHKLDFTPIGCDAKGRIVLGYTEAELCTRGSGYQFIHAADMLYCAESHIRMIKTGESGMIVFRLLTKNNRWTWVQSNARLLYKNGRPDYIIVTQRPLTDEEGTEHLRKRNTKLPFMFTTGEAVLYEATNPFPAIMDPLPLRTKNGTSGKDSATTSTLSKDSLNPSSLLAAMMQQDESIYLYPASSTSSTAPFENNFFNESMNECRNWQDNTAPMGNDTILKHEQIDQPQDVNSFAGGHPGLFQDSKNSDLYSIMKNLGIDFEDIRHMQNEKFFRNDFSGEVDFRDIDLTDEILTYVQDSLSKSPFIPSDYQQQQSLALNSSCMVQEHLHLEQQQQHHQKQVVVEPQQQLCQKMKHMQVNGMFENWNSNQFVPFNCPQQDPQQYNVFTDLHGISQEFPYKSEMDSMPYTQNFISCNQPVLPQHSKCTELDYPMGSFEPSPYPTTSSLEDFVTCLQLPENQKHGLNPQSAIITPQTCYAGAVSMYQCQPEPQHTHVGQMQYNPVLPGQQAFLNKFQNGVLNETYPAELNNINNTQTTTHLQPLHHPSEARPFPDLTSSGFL
NTR1 ag: agonists of human neurotensin receptor NTR1 | P30989 | NTR1-U2OS beta-arrestin-GFP spot imaging, agonist mode | activation, % at 20 µM | hit rate 0.17% among 330,000 | AID 493036;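 active = activation at or above 40% of the spot to cytoplasm intensity ratio, with at least 20 cells analyzed; inconclusive = wells under 20 cells, flagged as cytotoxic or low count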;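 also: 0% = DMSO without peptide and 100% = 100 nM NTR1 peptide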
AI-2 QS mod: Vibrio harveyi AI-2 quorum sensing modulation. Vibrio harveyi JMH597 AI-2 luminescence/OD600 ratio, 9 h; hits give low values; strain lacks LuxN and CqsS sensors; 0 = neutral-control median. hit rate 0.4% among 300,000. AID 2094. activity change, % at 7.5 µM; in the data active = activity change below about -75%, passing the limit was not always enough; inconclusive = no clear call, values can overlap the other calls;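 also: luminescence divided by OD600 gain over 9 h not by final OD600 alone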
H9c2 protect: modulators protecting cardiomyocytes from myocardial damage. H9c2 cardiomyocytes, H2O2 injury protection, ATPLite, 2 h. protection from H2O2 cell death, % at 20 µM. hit rate 0.63% among 360,000. AID 588492;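 active = compounds giving at least 50% protection of heart cells from peroxide-induced death in the single-dose screen, raw or plate-pattern-corrected value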;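 also: 0% = DMSO wells with peroxide and 100% = DMSO wells without peroxide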
* hit, by the source's call; ? = inconclusive; nt = not tested or not shown. In the library only some 6.2% were active in any assay of this set; here they are far more common.

SMILES | Mot1-301 SUMO | GRIN3A LBD mod | AHR act | NTR1 ag | AI-2 QS mod | H9c2 protect
CCC(C(=O)N1CCOCC1)n1nc(C)n2c(cc3cc(C)ccc32)c1=O (centres undefined) | 8.7 | 10.8* | 5.2 | 1.2 | 1.0 | 6.3
O=S(=O)(Nc1nc(-c2sccc2Cl)cs1)c1cc(Cl)ccc1Cl | -0.4 | 13.7* | 15.0 | 3.5 | -21.1 | 2.0
O=C(CCNC(=O)c1ccc([N+](=O)[O-])cc1)Oc1ccc(F)c(F)c1 | -1.1 | -1.7 | 0.4 | -1.6 | nt | -3.1
CCCN1CCN(C(=O)c2ccc(F)c(S(=O)(=O)N3CCOCC3)c2)CC1 | -3.3 | -0.1 | -0.1 | 2.5 | nt | 4.7
Cc1cc(-c2ccccc2)nc(N/N=C/c2ccc(O)cc2O)n1 | -10.8 | 11.3* | 1.2 | 15.7 | 22.0 | 37.2
COCCn1c(SCC(=O)Nc2sccc2C(N)=O)nc2cc(Cl)ccc2c1=O | 28.2 | 37.5* | 8.1 | 3.0 | -0.4 | 10.8
N#CCCN(C(=O)COC(=O)c1ccc(Cl)nc1)c1ccc2c(c1)OCCO2 | nt | nt | nt | nt | nt | -0.2
O=C(CN1CCN(C(=O)c2ccc(-c3nc4ccccc4s3)o2)CC1)Nc1ccc(F)cc1 | 44.7 | -3.9 | 19.9 | 7.3 | nt | 3.4
COc1ccccc1N(C(=O)CNC(=O)c1ccco1)C(C(=O)NCC1CCCO1)c1ccccc1 (centres undefined) | 22.5 | 1.1 | -1.9 | -0.4 | 11.0 | 9.8
COc1ccc(Cn2c(=O)[nH]c3cc(OC)c(OC)cc3c2=O)cc1 | -3.5 | 0.4 | -0.1 | 0.3 | 24.8 | 8.6
O=C(Nc1ccc(Cl)cc1)c1cc(S(=O)(=O)N2CCOCC2)cs1 | -13.1 | -4.5 | 10.9 | 0.2 | 9.6 | -12.1
CC1CCN(S(=O)(=O)c2nnc(NC(=O)c3cccc([N+](=O)[O-])c3)s2)CC1 | -10.5 | 10.6* | 2.4 | 4.3 | 11.7 | -6.1
CC(C)OC(=O)NCCOC(=O)Nc1ccccc1Cl | 5.0 | 0.4 | -0.9 | 0.7 | 3.3 | -1.4
Cc1c(C(=O)NCCCn2ccnc2)oc2ccccc12 | -4.1 | 0.2 | 58.9* | -1.3 | 12.0 | 5.0
CS(=O)(=O)N1CCC(Oc2ccccc2C(=O)NC(C2CC2)C2CC2)CC1 | 834.0* | -0.6 | 0.1 | -0.7 | 20.7 | 2.1
Cc1cc(NC(=O)CS(=O)c2cn(Cc3cccc(Cl)c3)c3ccccc23)no1 (centres undefined) | nt | nt | nt | nt | nt | -14.6
COc1cccc(-c2noc(-c3ccc(Cl)nc3)n2)c1 | 13.0 | -0.4 | 53.6* | 1.1 | 8.7 | -5.5
O=C(CSc1ccc2ccccc2c1)Nc1ccc(S(=O)(=O)Nc2nccs2)cc1 | -6.5 | 13.4* | 2.9 | -0.3 | 25.8 | -13.4
CCn1c2ccc(Cl)cc2c2nc3ccccc3nc21 | 21.0 | -5.6 | 52.9* | 0.5 | 17.8 | nt
CN(C)S(=O)(=O)c1cccc(NC(=O)COC(=O)c2cc(-c3cccc(Br)c3)nc3ccccc23)c1 | nt | 21.9* | 2.0 | 0.9 | 40.5 | -3.2
CC(=O)Nc1ccccc1NC(=O)c1ccc2c(c1)OCO2 | nt | nt | nt | nt | nt | 8.8
CCOC(=O)COc1cc(N2C(=O)CSCC2=O)c(Cl)cc1Cl | -7.4 | 1.6 | -0.5 | -0.8 | 4.5 | 15.5
Cc1nc(-c2cccc(NS(=O)(=O)c3ccc4ccccc4c3)c2)cs1 | 7.3 | 10.4* | -1.5 | 2.8 | 8.1 | -19.6
N#Cc1c(NC(=O)c2ccc(Cn3cc(Br)cn3)o2)sc2c1CCCCCC2 | -28.2 | 5.3 | 69.5* | 19.1 | 47.4 | -15.9
O=C(NCCCN1CCc2ccccc2C1)Nc1ccc(Br)cc1 | 0.3 | 1.7 | 60.9* | 0.2 | -14.9 | 6.6
Cc1ccc(CNc2ncnc3ccc(-c4ccc(CO)o4)cc23)o1 | nt | nt | nt | nt | nt | 15.8
CCN(CC)C(=O)c1[nH]cnc1C(=O)NC1CCN(C(=O)OC(C)(C)C)CC1 | 3.7 | 0.2 | 0.2 | -0.9 | nt | 10.6
O=S(=O)(c1ccccc1)c1nc(Nc2cccc(O)c2)sc1Cl | -12.1 | 10.7* | 5.6 | 4.4 | -25.4 | -21.6
Cc1ccc(C(=O)OCc2nc3ccsc3c(=O)[nH]2)o1 | 15.2 | -0.4 | 3.5 | -0.9 | 1.9 | 8.7
O=CNc1cc(-c2ccc(C(=O)NC3CC3)cc2)cn2c(-c3ccccc3)cnc12 | nt | nt | nt | nt | nt | 72.4*
